From PubChem BioAssay (NCI)
Compounds without any hit were thinned out: in the full panel of roughly 83,000, 20% have a hit.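 Assay: single dose, 48 h. Readout: percent growth (0 = no net growth; negative = cell death). Active: <10.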 Calls of active or inactive are those of the source.

Experiments:
Experiment in all cases: NCI-60 one-dose screen, 48 h (100 = growth as untreated, 0 = no growth, -100 = all killed)
[1] = tested on: SK-MEL-2 melanoma; details: 10 µM unless noted
[2] = tested on: EKVX NSCLC; details: 10 µM unless noted
[3] = tested on: SN12C renal; details: 10 µM unless noted
[4] = tested on: UO-31 renal; details: 10 µM unless noted
[5] = tested on: TK-10 renal; details: 10 µM unless noted
[6] = tested on: ACHN renal; details: 10 µM unless noted
[7] = tested on: CAKI-1 renal; details: 10 µM unless noted
[8] = tested on: A498 renal; details: 10 µM
[9] = tested on: HL-60(TB) leukemia; details: 10 µM unless noted
[10] = tested on: CCRF-CEM leukemia; details: 10 µM unless noted
[11] = tested on: MOLT-4 leukemia; details: 10 µM unless noted
[12] = tested on: SR leukemia; details: 10 µM unless noted
[13] = tested on: OVCAR-8 ovarian; details: 10 µM unless noted
[14] = tested on: OVCAR-5 ovarian; details: 10 µM unless noted
[15] = tested on: OVCAR-4 ovarian; details: 10 µM unless noted
[16] = tested on: SK-OV-3 ovarian; details: 10 µM unless noted
[17] = tested on: OVCAR-3 ovarian; details: 10 µM unless noted
[18] = tested on: HS 578T breast; details: 10 µM unless noted
[19] = tested on: RPMI-8226 leukemia; details: 10 µM unless noted
[20] = tested on: IGROV1 ovarian; details: 10 µM unless noted

Measured: growth

CCOC(=O)c1c(C)n(Cc2ccccc2)c2cc(CN(C)C)c(O)cc12
inactive: [1] 92.1% | [2] 64.1% | [3] 57.8% | [4] 43.8% | [5] 68.8% | [6] 81.5% | [7] 61.6% | [8] 43.2% | [9] 62% | [10] 41.2% | [11] 52.7% | [12] 17.8% | [13] 80.7% | [14] 69.3% | [15] 68.1% | [16] 70.4% | [17] 79.4% | [18] 61.1%

CN1CCC(O)(c2ccc(F)cc2)C(C(=O)c2ccc(F)cc2)C1 (configuration not stated)
inactive: [1] 91.2% | [2] 106% | [3] 104% | [4] 84.7% | [5] 110% | [6] 101% | [7] 104% | [8] 104% | [9] 134% | [10] 85.2% | [11] 94.2% | [13] 102% | [14] 93.2% | [15] 102% | [16] 102% | [20] 96.3% | [17] 111% | [18] 101%
active: [19] -9.61%

O=C(c1cccc(O)c1O)c1cn(Cc2ccc(F)cc2)c2cccc(O)c12
inactive: [2] 52.4% | [3] 34% | [5] 77% | [6] 21.5% | [7] 21.5% | [8] 108% | [13] 30.5% | [14] 33.8% | [15] 39% | [16] 40.7% | [17] 22.3% | [18] 45.5%
active: [1] -6.9% | [4] -10.3% | [9] -32.8% | [10] 4.35% | [11] 4.3% | [19] 9.16% | [20] -42.8%

C[C@@]1(CCCCCCCCCc2ccc(O)cc2)C[C@]2(C)OC(=O)C[C@@H]2OO1
inactive: [1] 117% | [2] 98.7% | [3] 98.5% | [4] 16.7% | [5] 112% | [6] 65.5% | [7] 65.1% | [8] 104% | [9] 81% | [10] 75.4% | [11] 78% | [19] 83% | [13] 94.5% | [15] 85.5% | [16] 122% | [17] 126% | [18] 92.9%
active: [20] -51.3%

C[C@@]12CC[C@@H](O)C[C@@H]1CC[C@H]1[C@H]2CC[C@@]2(C)[C@H](c3ccc(=O)oc3)CC[C@@]12O
active: [1] -29.7% | [2] -86.4% | [3] -24.9% | [4] -96.2% | [5] -81.4% | [6] -90% | [7] -83.5% | [8] -29.9% | [9] -30.6% | [10] -9% | [11] -26.7% | [19] -14.8% | [13] -63.3% | [14] -86.2% | [15] -76.3% | [16] -11.9% | [20] -28.7% | [17] -84.8% | [18] -14%

COc1ccc(/C=C\c2cc(OC)c(OC)c(OC)c2)cc1NC(=O)/C=C/c1ccc(OC)c(OC)c1
inactive: [1] 66.9% | [2] 55.1% | [3] 43.5% | [4] 41.6% | [5] 91% | [6] 42% | [7] 42.3% | [10] 12.1% | [11] 17.3% | [19] 53.6% | [13] 44.4% | [14] 55.4% | [15] 58.7% | [20] 55.1% | [18] 31.3%
active: [8] -1.67% | [9] -24.9% | [16] -19.5% | [17] 1.59%

O=C(CCl)c1ccc([N+](=O)[O-])o1
inactive: [2] 96.2% | [8] 101% | [16] 102% | [18] 40.9%
active: [1] -7.05% | [3] -38.1% | [4] -8.81% | [5] -39.4% | [6] -40.6% | [7] -95.1% | [9] -68.9% | [10] -74.9% | [11] -52.8% | [19] -47.7% | [13] 8.79% | [14] -72.8% | [15] 2.25% | [20] 1.46% | [17] -100%

O=C(O)C(Cl)(Cl)C(F)(F)F
inactive: [1] 105% | [2] 105% | [3] 104% | [4] 93.5% | [5] 98.3% | [6] 107% | [7] 95% | [8] 95.1% | [9] 110% | [10] 100% | [11] 112% | [12] 122% | [19] 108% | [15] 104% | [16] 110% | [20] 104% | [17] 101% | [18] 95.9%

CC(C)(NC(=O)O[C@@H]1CN2CCC1CC2)c1csc(-c2ccc(F)cc2)n1
inactive: [1] 108% | [2] 89.5% | [3] 95.4% | [4] 81.1% | [5] 91.9% | [6] 98.4% | [7] 81.5% | [8] 90.6% | [9] 90% | [10] 98.3% | [11] 91.3% | [19] 103% | [13] 102% | [14] 96.2% | [15] 97.4% | [16] 99.6% | [20] 101% | [17] 109% | [18] 98.2%

CC(=O)Oc1ccccc1C(=O)NCCC[Se]C#N
inactive: [1] 44.3% | [2] 44.5% | [10] 22.9% | [11] 10.7% | [19] 91.1% | [14] 83.3% | [15] 57.2% | [16] 32.6% | [20] 10.8% | [18] 17.1%
active: [3] -17.3% | [4] -37.8% | [5] -65.7% | [6] 6.63% | [7] 0.654% | [8] -2.68% | [9] 5.1% | [13] -13.9% | [17] -5.3%

O=C(Nc1ccc(Br)cc1)c1cc(Br)cc(Br)c1O
inactive: [2] 10.7% | [5] 14.6% | [8] 32.2% | [9] 84.3% | [10] 13.5% | [11] 62.2% | [13] 11.1% | [15] 19.7% | [20] 19.4% | [17] 32.9% | [18] 43.4%
active: [1] -21.8% | [3] -2.01% | [4] 4.99% | [6] -19.5% | [7] -6.11% | [19] -10.1% | [16] -11.7%

C1CCC([PH+](C2CCCCC2)C2CCCCC2[PH+](C2CCCCC2)C2CCCCC2)CC1.O=C(C1[CH-]CCCC1)C1CCCC[N-]1.[Au] (configuration not stated)
active: [1] -52.6% | [2] -53.2% | [3] -52.3% | [4] -87.9% | [5] -47.7% | [6] -74.6% | [7] -57.4% | [8] -51.3% | [9] -39.2% | [10] 2.64% | [11] -5.55% | [12] -1.52% | [13] 3.3% | [14] -64.5% | [16] -52.2% | [20] -33.5% | [17] -77.7%

CCCCCCC(=O)NC1=C(N2CC2)C(=O)C(NC(=O)CCCCCC)=C(N2CC2)C1=O
inactive: [1] 73% | [2] 78.3% | [3] 41.7% | [4] 43.1% | [5] 75.5% | [6] 32.9% | [7] 45.6% | [8] 66.9% | [9] 16.8% | [10] 50.7% | [11] 49% | [12] 40.7% | [13] 32% | [14] 93% | [15] 30.9% | [16] 39.8% | [20] 20.3% | [18] 88.2%
active: [17] -53.4%

COc1cc2c(c(OC)c1OC)-c1ccc([O-])c(=O)cc1[C@@H](NC(C)=O)CC2.COc1cc2c(c(OC)c1OC)-c1ccc([O-])c(=O)cc1[C@@H](NC(C)=O)CC2.[Cu+2]
inactive: [2] 62% | [3] 43.5% | [4] 22.2% | [5] 71.7% | [6] 53.6% | [7] 34.1% | [8] 14.9% | [11] 10.5% | [19] 15.3% | [13] 23.2% | [14] 54.3% | [15] 48.6% | [16] 17.2%
active: [1] -4.65% | [9] -44.9% | [10] 9.3% | [20] -0.159% | [17] -26.7%

COc1ccc(/C=C\c2cc(OC)c(OC)c(OC)c2)cc1NC(=O)/C=C/c1cc(OC)c(OC)c(OC)c1
active: [8] -3.68% | [16] 3.82%
inactive: [1] 47% | [2] 61.6% | [3] 71.6% | [4] 31.9% | [5] 82% | [6] 53.9% | [7] 31.5% | [9] 15.7% | [10] 39.2% | [11] 47.7% | [19] 63.8% | [13] 68.8% | [14] 77.6% | [15] 66.1% | [20] 62.4% | [17] 47.7% | [18] 51.8%

CCCCCCCOC(C(=O)OCCN(CC)CC)(c1ccccc1)c1ccccc1
inactive: [1] 103% | [2] 76.1% | [3] 93.6% | [4] 69% | [5] 77.8% | [6] 92.3% | [7] 65.4% | [8] 82.4% | [9] 79.1% | [10] 82.5% | [11] 70.3% | [19] 72.4% | [13] 104% | [14] 91.3% | [15] 81.6% | [16] 104% | [20] 68.7% | [17] 94.1% | [18] 94.5%
